# Assay results: the supplement of paper PMC10849652
# The full data set covers some 7,900 targets. This sample favours those with a hit. About 0.6% of all pairs of compound and target were hits. A number with no mark means an inactive call.
# Columns and labels:
# Assay in all cases: log2 fold change, soluble protein after heating vs DMSO (PISA); higher = thermal stabilisation; K562 cells, 10 uM, 30 min; active = over 0.2 and 3.5 SD of the protein, either way, in both replicates (recomputed)
# saracatinib = compound: CN1CCN(CCOc2cc(OC3CCOCC3)c3c(Nc4c(Cl)ccc5c4OCO5)ncnc3c2)CC1 [saracatinib]
# Outline: (§1)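 For each measurement, 10 μM compound was applied for 30 min to K562 cells at 2×10^6 cells/mL. Aliquots were heated for 3 min across 48°C-58°C, pooled, and extracted in PBS with 0.5% NP-40 at 4°C; the supernatant after 21,000xg for 90 min was soluble protein. This was quantified by TMTpro 16plex LC-MS/MS with channel sums equalised, and thermal stability was reported relative to control samples from duplicates, on a log2 fold-change scale.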
# sotrastaurin = compound: CN1CCN(c2nc(C3=C(c4c[nH]c5ccccc45)C(=O)NC3=O)c3ccccc3n2)CC1 [sotrastaurin]
# Outline: as §1
# alvocidib = compound: CN1CC[C@H](c2c(O)cc(O)c3c(=O)cc(-c4ccccc4Cl)oc23)[C@H](O)C1 [alvocidib]
# Outline: as §1
# Tubastatin A = compound: CN1CCc2c(c3ccccc3n2Cc2ccc(C(=O)NO)cc2)C1 [Tubastatin A]
# Outline: as §1
# [1] = compound: CNC(=O)C1=CC=CC=C1NC2=NC(=NC=C2Cl)NC3=C(C=C(C=C3)N4CCOCC4)OC
# Outline: as §1
# defactinib = compound: CNC(=O)c1ccc(Nc2ncc(C(F)(F)F)c(NCc3nccnc3N(C)S(C)(=O)=O)n2)cc1 [defactinib]
# Outline: as §1
# rucaparib = compound: CNCc1ccc(-c2[nH]c3cc(F)cc4c3c2CCNC4=O)cc1 [rucaparib]
# Outline: as §1
# [2] = compound: CNc1nc(-c2ccc3c(N)n[nH]c3c2)cc(N2C[C@@H](C(=O)NC3CCCCC3)CC[C@H]2C)n1
# Outline: as §1
# encorafenib = compound: COC(=O)N[C@@H](C)CNc1nccc(-c2cn(C(C)C)nc2-c2cc(Cl)cc(NS(C)(=O)=O)c2F)n1 [encorafenib]
# Outline: as §1
# [3] = compound: COC(=O)[C@H](CCSC)NC(=O)C1=C(C=C(C=C1)NC[C@H](CS)N)C2=CC=CC=C2
# Outline: as §1
# [4] = compound: COC1=CC=C(C=C1)CN2C=CC3=C2C=C(C=C3)C(=O)NO
# Outline: as §1
# filanesib = compound: CON(C)C(=O)N1N=C(c2cc(F)ccc2F)S[C@@]1(CCCN)c1ccccc1 [filanesib]
# Outline: as §1
# zotarolimus = compound: CO[C@H]1C[C@@H]2CC[C@@H](C)[C@@](O)(O2)C(=O)C(=O)N2CCCC[C@H]2C(=O)O[C@H]([C@H](C)C[C@@H]2CC[C@H](n3cnnn3)[C@H](OC)C2)CC(=O)[C@H](C)/C=C(\C)[C@@H](O)[C@@H](OC)C(=O)[C@H](C)C[C@H](C)/C=C/C=C/C=C/1C [zotarolimus]
# Outline: as §1
# idasanutlin = compound: COc1cc(C(=O)O)ccc1NC(=O)[C@@H]1N[C@@H](CC(C)(C)C)[C@](C#N)(c2ccc(Cl)cc2F)[C@H]1c1cccc(Cl)c1F [idasanutlin]
# Outline: as §1
# alisertib = compound: COc1cc(Nc2ncc3c(n2)-c2ccc(Cl)cc2C(c2c(F)cccc2OC)=NC3)ccc1C(=O)O [alisertib]
# Outline: as §1
# [5] = compound: COc1cc2nc(-c3cc(F)ccc3O)nc(N[C@@H]3CNC[C@H]3C(C)(C)O)c2cc1OC
# Outline: as §1
# gefitinib = compound: COc1cc2ncnc(Nc3ccc(F)c(Cl)c3)c2cc1OCCCN1CCOCC1 [gefitinib]
# Outline: as §1
# [6] = compound: COc1cccc2cc(-c3nc([C@H]4CC[C@H](C(=O)O)CC4)n4ncnc(N)c34)[nH]c12
# Outline: as §1
# lapatinib = compound: CS(=O)(=O)CCNCc1ccc(-c2ccc3ncnc(Nc4ccc(OCc5cccc(F)c5)c(Cl)c4)c3c2)o1 [lapatinib]
# Outline: as §1
# pictilisib = compound: CS(=O)(=O)N1CCN(Cc2cc3nc(-c4cccc5[nH]ncc45)nc(N4CCOCC4)c3s2)CC1 [pictilisib]
# Outline: as §1
# Chain of UniProt Q5T5C0 (Q5T5C0 whole entry, looked up): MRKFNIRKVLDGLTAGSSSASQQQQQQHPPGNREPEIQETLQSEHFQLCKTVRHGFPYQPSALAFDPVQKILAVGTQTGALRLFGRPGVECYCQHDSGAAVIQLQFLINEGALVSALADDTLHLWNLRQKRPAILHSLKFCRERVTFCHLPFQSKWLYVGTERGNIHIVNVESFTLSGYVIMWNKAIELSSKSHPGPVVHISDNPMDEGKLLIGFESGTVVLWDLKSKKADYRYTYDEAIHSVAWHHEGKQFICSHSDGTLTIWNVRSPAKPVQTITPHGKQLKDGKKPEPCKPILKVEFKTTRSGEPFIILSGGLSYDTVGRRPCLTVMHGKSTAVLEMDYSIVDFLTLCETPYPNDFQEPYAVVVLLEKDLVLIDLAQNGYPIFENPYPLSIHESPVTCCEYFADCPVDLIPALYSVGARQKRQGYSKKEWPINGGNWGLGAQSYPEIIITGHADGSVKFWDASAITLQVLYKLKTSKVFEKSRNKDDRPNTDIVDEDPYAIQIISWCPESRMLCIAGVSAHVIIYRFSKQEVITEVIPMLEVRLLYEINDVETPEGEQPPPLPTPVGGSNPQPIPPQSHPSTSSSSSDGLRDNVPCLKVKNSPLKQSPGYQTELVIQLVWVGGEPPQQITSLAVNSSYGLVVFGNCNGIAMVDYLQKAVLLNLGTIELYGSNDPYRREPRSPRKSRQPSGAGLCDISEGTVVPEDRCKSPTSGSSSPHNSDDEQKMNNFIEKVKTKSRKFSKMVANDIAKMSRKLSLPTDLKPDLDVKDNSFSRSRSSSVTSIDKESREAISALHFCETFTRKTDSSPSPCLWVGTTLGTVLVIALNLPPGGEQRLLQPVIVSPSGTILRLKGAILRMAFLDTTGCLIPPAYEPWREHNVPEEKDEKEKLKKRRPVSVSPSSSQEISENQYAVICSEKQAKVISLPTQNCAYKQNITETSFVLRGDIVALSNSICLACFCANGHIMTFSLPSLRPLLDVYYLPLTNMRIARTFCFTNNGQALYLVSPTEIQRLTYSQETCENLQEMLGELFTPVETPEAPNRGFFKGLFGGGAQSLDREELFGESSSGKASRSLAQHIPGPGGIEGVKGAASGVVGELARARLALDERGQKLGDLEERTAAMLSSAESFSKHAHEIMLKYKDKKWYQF
# Chain of UniProt P08240 (P08240 whole entry, looked up): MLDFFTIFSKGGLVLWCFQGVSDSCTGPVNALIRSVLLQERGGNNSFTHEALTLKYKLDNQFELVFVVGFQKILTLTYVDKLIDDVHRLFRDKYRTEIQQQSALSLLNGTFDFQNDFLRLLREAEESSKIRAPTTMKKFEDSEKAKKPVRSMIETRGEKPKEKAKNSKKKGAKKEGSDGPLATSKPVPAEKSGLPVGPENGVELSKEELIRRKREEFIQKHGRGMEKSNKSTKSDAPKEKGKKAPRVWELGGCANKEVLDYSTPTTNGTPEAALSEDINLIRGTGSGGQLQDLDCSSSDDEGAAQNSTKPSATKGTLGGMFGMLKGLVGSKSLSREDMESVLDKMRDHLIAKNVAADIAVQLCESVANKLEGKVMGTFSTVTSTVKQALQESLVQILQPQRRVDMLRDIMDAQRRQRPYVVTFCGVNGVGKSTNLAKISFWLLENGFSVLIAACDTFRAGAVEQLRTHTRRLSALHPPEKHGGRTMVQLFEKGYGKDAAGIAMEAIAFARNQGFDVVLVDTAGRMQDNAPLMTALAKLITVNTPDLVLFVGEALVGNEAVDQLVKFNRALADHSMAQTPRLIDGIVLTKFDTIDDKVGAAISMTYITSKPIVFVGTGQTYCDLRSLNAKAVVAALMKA
# Chain of UniProt P08579 (P08579 whole entry, looked up): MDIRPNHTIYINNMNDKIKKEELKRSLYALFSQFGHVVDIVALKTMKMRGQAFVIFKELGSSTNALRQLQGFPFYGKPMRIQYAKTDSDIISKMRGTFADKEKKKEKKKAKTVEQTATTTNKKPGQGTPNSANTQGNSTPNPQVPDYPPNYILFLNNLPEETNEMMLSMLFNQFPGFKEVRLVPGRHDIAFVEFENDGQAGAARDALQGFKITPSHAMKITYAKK
# Chain of UniProt O14776 (O14776 whole entry, looked up): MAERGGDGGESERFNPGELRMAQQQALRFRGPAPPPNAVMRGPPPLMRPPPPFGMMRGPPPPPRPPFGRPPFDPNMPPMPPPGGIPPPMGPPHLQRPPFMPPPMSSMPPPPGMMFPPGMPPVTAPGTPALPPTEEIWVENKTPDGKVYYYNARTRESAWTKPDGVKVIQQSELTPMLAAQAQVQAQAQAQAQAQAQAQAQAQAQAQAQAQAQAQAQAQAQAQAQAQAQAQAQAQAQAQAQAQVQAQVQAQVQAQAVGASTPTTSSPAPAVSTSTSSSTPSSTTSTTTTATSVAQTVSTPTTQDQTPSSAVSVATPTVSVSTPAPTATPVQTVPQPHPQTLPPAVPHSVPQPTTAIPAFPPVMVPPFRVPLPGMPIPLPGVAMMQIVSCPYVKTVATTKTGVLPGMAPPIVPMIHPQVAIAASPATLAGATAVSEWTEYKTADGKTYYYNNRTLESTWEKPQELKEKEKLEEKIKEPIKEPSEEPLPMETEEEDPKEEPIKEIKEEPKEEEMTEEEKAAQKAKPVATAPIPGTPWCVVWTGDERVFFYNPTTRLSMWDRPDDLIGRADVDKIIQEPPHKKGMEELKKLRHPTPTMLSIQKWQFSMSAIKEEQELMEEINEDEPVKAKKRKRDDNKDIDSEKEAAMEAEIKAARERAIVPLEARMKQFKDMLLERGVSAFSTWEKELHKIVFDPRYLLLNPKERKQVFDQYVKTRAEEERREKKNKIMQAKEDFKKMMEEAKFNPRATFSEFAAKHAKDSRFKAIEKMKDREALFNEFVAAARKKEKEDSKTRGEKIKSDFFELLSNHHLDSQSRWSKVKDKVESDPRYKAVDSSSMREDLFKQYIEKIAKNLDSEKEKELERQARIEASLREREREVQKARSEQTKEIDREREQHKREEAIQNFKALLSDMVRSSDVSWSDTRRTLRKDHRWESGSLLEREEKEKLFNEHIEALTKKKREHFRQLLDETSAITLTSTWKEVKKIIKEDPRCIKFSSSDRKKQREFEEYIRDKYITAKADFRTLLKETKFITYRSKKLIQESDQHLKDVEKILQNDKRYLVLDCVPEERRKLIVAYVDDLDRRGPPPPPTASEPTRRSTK
# Chain of UniProt P05455 (P05455 whole entry, looked up): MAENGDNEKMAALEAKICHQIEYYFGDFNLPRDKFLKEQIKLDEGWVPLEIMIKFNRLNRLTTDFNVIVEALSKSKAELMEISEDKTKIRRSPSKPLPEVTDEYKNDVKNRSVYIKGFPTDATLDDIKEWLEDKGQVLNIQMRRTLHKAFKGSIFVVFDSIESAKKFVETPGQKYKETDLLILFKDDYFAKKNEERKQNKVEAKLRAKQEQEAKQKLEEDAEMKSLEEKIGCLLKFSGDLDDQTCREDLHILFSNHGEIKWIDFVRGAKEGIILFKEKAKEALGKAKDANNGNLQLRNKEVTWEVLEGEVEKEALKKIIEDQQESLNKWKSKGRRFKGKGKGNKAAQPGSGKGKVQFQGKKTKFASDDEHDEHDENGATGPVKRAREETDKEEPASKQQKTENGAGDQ
# Chain of UniProt O75663 (O75663 whole entry, looked up): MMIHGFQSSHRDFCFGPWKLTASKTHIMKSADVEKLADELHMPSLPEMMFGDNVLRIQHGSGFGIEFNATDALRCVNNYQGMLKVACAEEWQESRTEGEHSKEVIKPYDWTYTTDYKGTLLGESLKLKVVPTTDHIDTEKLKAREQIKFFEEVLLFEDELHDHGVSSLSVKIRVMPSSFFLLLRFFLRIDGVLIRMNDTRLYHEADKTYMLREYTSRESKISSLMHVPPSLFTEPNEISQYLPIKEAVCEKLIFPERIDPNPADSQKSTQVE
# Chain of UniProt Q658P3 (Q658P3 whole entry, looked up): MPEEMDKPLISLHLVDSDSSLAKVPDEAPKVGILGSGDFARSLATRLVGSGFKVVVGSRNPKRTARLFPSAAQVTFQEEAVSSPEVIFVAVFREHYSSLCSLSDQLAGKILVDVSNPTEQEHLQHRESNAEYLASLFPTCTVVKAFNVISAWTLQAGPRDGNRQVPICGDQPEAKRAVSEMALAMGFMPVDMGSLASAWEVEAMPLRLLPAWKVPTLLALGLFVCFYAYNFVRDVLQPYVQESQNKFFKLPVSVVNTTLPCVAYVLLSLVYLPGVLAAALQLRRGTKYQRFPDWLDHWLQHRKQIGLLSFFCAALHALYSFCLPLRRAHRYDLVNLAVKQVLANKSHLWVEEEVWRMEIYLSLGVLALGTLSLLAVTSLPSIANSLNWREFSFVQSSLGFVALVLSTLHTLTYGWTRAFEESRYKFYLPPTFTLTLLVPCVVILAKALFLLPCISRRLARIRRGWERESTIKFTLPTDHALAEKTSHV
# Chain of UniProt Q6XR72 (Q6XR72 whole entry, looked up): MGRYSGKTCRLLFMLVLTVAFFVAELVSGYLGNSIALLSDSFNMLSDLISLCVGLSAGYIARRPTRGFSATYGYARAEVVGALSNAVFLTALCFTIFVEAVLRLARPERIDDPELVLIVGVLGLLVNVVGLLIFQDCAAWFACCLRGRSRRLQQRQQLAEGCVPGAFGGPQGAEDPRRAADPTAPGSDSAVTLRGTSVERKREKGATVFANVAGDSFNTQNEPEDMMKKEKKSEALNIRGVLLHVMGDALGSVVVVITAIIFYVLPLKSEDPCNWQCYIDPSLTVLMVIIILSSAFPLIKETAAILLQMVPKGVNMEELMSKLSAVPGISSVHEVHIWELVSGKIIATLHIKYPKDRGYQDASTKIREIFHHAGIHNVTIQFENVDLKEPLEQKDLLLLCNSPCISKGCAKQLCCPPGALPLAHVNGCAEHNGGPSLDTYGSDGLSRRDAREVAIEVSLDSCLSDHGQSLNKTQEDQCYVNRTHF
# Chain of UniProt P35270 (P35270 whole entry, looked up): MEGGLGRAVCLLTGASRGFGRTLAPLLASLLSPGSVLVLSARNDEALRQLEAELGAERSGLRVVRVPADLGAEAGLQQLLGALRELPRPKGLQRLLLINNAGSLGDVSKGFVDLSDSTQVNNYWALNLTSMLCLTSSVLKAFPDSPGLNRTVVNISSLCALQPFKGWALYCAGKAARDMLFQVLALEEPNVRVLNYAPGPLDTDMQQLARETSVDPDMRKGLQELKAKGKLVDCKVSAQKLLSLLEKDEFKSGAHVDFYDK
Target,log2 fold change (saracatinib),log2 fold change (sotrastaurin),log2 fold change (alvocidib),log2 fold change (Tubastatin A),log2 fold change [1],log2 fold change (defactinib),log2 fold change (rucaparib),log2 fold change [2],log2 fold change (encorafenib),log2 fold change [3],log2 fold change [4],log2 fold change (filanesib),log2 fold change (zotarolimus),log2 fold change (idasanutlin),log2 fold change (alisertib),log2 fold change [5],log2 fold change (gefitinib),log2 fold change [6],log2 fold change (lapatinib),log2 fold change (pictilisib)
SLC30A10 (UniProt Q6XR72),-0.075,0.031,-0.031,0.008,-0.025,0.012,-0.073,-0.036,0.001,-0.011,0.06,0.032,-0.02,0.005,-0.12,0.003,0.095,0.032,0.001,0.095
SNRPB2 (UniProt P08579),0.079,0.041,0.124,-0.11,0.02,0.193,0.058,-0.041,-0.037,0.054,-0.018,0.057,-0.035,0.021,-0.121,0.047,-0.021,-0.006,-0.002,0.006
TCERG1 (UniProt O14776),-0.051,-0.086,-0.18,0.11,-0.011,-0.288,-0.003,0.08,0.063,-0.105,0.104,-0.008,0.025,-0.087,0.043,0.054,0.073,-0.003,-0.036,0
SP1 (UniProt P08047),0.022,0.016,0.023,-0.054,-0.015,0.01,0.066,-0.023,-0.019,0.025,-0.064,0.022,-0.033,-0.002,-0.025,-0.007,-0.043,0.005,-0.004,0.142
TLK2 isoform 2 (UniProt Q86UE8),0.048,-0.012,-0.027,0.014,-0.031,0,-0.051,-0.003,-0.006,0,-0.019,0.038,0.032,0.087,0.115,-0.036,0.007,0.06,0.041,-0.071
STARD9 (UniProt Q9P2P6),0.051,-0.316,-0.337,0.122,-0.344,0.144,-0.005,0.103,0.048,-0.03,-0.037,-0.028,0.098,-0.035,0.096,0.058,-0.132,-0.185,0.154,0.008
SNX9 (UniProt Q9Y5X1),0.01,-0.064,-0.069,-0.025,0.038,-0.112,0.058,-0.005,0.049,0,-0.002,-0.017,0.004,-0.01,-0.013,0.019,0.038,-0.059,-0.034,-0.036
TIPRL (UniProt O75663),-0.028,-0.056,-0.119,0,0.009,-0.049,0.013,-0.001,0.035,-0.014,0.011,-0.063,-0.013,-0.104,0.014,0.043,-0.034,-0.009,-0.009,0.034
ST6GAL1 (UniProt P15907),-0.001,0.018,0.006,0.026,0.159,-0.03,0.004,0.05,0.037,-0.08,0.013,0.224 (active),0.051,0.066,-0.085,0.046,0.095,-0.003,0.116,0.063
SRPRA (UniProt P08240),-0.001,-0.006,-0.014,-0.007,0.033,0.022,0.116,0.06,0.019,-0.044,0.008,-0.022,-0.005,-0.107,-0.005,0.122,-0.032,-0.002,0.013,-0.012
SPR (UniProt P35270),0.318,0.052,0.064,-0.014,-0.053,0.237,0.043,0.026,-0.065,-0.021,0.794 (active),-0.087,0,-0.225,-0.051,-0.039,-0.008,0.021,-0.031,0.681 (active)
SMAP2 (UniProt Q8WU79),-0.047,-0.052,-0.057,0.029,0.107,-0.12,0.114,-0.026,0.087,-0.043,-0.029,0.048,0.045,-0.039,0.11,0.247 (active),0.043,-0.072,-0.009,-0.015
SSB (UniProt P05455),-0.001,-0.158,-0.123,0.015,0.016,-0.187,-0.031,-0.089,0,0.042,-0.036,0.049,-0.063,0,-0.046,-0.132,-0.016,-0.101,-0.031,-0.042
STXBP5 (UniProt Q5T5C0),-0.014,0.019,-0.085,0.01,-0.023,-0.011,-0.002,-0.032,0.028,-0.003,-0.012,-0.039,0,-0.022,-0.084,0.015,-0.006,0.003,0.023,-0.038
SLC25A4 (UniProt P12235),-0.022,0.029,0.068,-0.138,0.044,0.012,-0.061,-0.026,-0.001,0.019,-0.012,-0.024,-0.018,0.003,0.014,0.039,0.006,-0.012,-0.026,0.115
STEAP3 isoform 2 (UniProt Q658P3),-0.02,-0.027,-0.059,-0.027,-0.025,-0.067,0.055,-0.024,0.012,0.006,-0.028,-0.014,-0.06,-0.11,-0.028,0.035,-0.01,0.025,0.013,0.227 (active)
